HT1080-NT tox: qHTS for induction of synthetic lethality in tumor cells producing 2HG: qHTS for the HT-1080-NT fibrosarcoma cell line; HT-1080-NT fibrosarcoma viability, CellTiter-Glo ATP luminescence, 48 h; Potency, µM (highest dose often 46.1 µM), usual class: cytotoxic; 1.6% of 360,000 active; AID 686970, 2013;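 also: NT is the 2HG producing partner of a matched IDH1 knockdown line; nearly all actives have a fitted effect of over 55% in size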
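750 cells/well, RPMI + 5% FBS; 2 h settle, compound pin-transfer, 48 h at 37 degrees C. CellTiter-Glo 10 min RT, luminescence. Normalized to DMSO and media-only wells.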
ATXN2 expr inh: Primary qHTS for Inhibitors of ATXN expression; 0.72% of 360,000 active; HEK-293 ATXN2-luciferase reporter, luminescence, 24 h; Potency, µM (highest dose often 57 µM), actives largely listed as inhibitors; AID 1745845, 2022; also: nearly all actives have a fitted effect of over 55% in size
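ATXN2-luciferase reporter cells (luciferase flanked by upstream and downstream ATXN2 gene portions) were treated 24 h at 37 °C with compounds at up to 57 uM. SteadyGlo luminescence gave expression; GF-AFC fluorescence gave viability.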
KB-3-1 cytotox: qHTS assay for MDR1-selective chemotherapeutics: Primary screen using the parental adenocarcinoma cell KB-3-1; KB-3-1 viability, CellTiter-Glo ATP luminescence, 72 h; Potency, µM (series often up to 46.1 µM), most hits filed as cytotoxic; 1.4% of 400,000 active; also: nearly all actives have a fitted effect of over 60% in size
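Parental KB-3-1 adenocarcinoma cells in phenol-red-free DMEM with 10% FBS were pin-treated with compounds at several concentrations, incubated 72 h at 37 °C, and viability read by CellTiter-Glo luminescence; concentration-effect curves were fitted after normalization.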
S2 tox: Viability Counterscreen for Primary qHTS for Inhibitors of ATXN expression; S2 cells (HEK-293 line with an ATXN2-luciferase reporter) viability, CellTiter-Fluor protease fluorescence, 24 h; Potency, µM (top dose mostly 56.7 µM), usual class: cytotoxic; 0.49% of 400,000 active; also: nearly all actives have a fitted effect of over 40% in size
HT1080 IDH1KD tx: qHTS for induction of synthetic lethality in tumor cells producing 2HG: qHTS for the HT-1080-IDH1KD cell line; HT-1080 IDH1 knockdown viability, ATP luminescence, 48 h; Potency, µM (doses to about 46.1 µM), actives largely listed as cytotoxic; 2% of 360,000 active; AID 686971, 2013
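Knockdown cells (IDH1KD HT-1080) received compounds 2 h after plating at 750 cells/well and were kept 48 h at 37 °C in 5% FBS RPMI. A CellTiter-Glo luminescence read gave % activity for curve fitting.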
KB-V1 cytotox: qHTS assay for MDR1-selective chemotherapeutics: Primary screen using the drug-selected MDR subline cells KB-V1 | KB-V1 MDR cells viability, CellTiter-Glo, 72 h | Potency, µM (titrated, usually from 46.1 µM), usual class: cytotoxic | 3.4% of 400,000 active; also: nearly all actives have a fitted effect of over 60% in size
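Cells of the MDR subline KB-V1 are plated, dosed with compound at multiple concentrations, and incubated 72 h at 37 degrees C; CellTiter-Glo is then added and luminescence read after 10 min.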
Of the large screens only hits and unclear results are named; the others gave an inactive call. Rows were chosen to be rich in hits. Some 6.2% of all compounds tested hit in one or more screens of this group. Calls follow the shape of the dose curve; as a rule, active = well fitted curve in the direction sought with a large enough effect; inconclusive = small, poorly fitted or top-dose-only effect, or another doubt; inactive = no such curve, though single readings can be large; an effect the other way counts as inactive or inconclusive.

O=C(Nc1ccc(Br)c(Cl)c1)c1ccc(C(=O)Nc2ccc(Br)c(Cl)c2)cc1	KB-V1 cytotox inconclusive (no result: HT1080-NT tox, HT1080 IDH1KD tx)
O=C(NCc1ccccc1)Nc1nnc(-c2ccncc2)s1	none (no result: HT1080-NT tox, ATXN2 expr inh, S2 tox, HT1080 IDH1KD tx)
C=C1C=C(C)n2ncc(C(=O)NCCCCCC)c2N1	KB-3-1 cytotox inconclusive (no result: HT1080-NT tox, ATXN2 expr inh, S2 tox, HT1080 IDH1KD tx)
CC(C)(C)NC(=O)[C@H]1CC[C@H]2[C@@H]3CC=C4C=C(C(=O)O)CC[C@]4(C)[C@H]3CC[C@]12C	none (no result: HT1080-NT tox, ATXN2 expr inh, KB-3-1 cytotox, HT1080 IDH1KD tx, KB-V1 cytotox)
O=C(CNC(=O)C1CCCCC1)Nc1cc(Cl)ccc1Cl	KB-V1 cytotox 21µM
COc1ccc(O)c(/C=N/Nc2nc(Nc3ccccc3)nc(-n3nc(C)cc3C)n2)c1	HT1080-NT tox inconclusive, ATXN2 expr inh inconclusive, KB-3-1 cytotox 15µM, S2 tox inconclusive, HT1080 IDH1KD tx 16µM, KB-V1 cytotox inconclusive
CC(=O)Nc1ccccc1OCCCN1CCC(C(O)(c2ccccc2)c2ccccc2)CC1	HT1080-NT tox inconclusive, HT1080 IDH1KD tx inconclusive, KB-V1 cytotox inconclusive
Cc1ccccc1/C=C/c1nc2ccccc2c(=O)n1Cc1ccccc1	none
CCOC(=O)c1ccc(NC(=O)c2cc3c(=O)n(C)c4ccccc4c3n2C)cc1	none (no result: HT1080-NT tox, HT1080 IDH1KD tx)
COc1ccc(-c2cc(C(=O)NCCc3ccccc3)c3c(-c4ccccc4)[nH]nc3n2)cc1	S2 tox inconclusive, KB-V1 cytotox inconclusive (no result: HT1080-NT tox, HT1080 IDH1KD tx)
O=C(NCc1cccs1)C1CCCN1S(=O)(=O)c1ccccc1F (configuration not stated)	S2 tox inconclusive, KB-V1 cytotox 12µM
CC1CCCN(C(=O)NC2CC(=O)N(c3ccc4c(c3)OCCO4)C2)C1 (configuration not stated)	none
C=CC[N+]1([C@H]2C[C@H]3[C@@H]4CC[C@H]5C[C@H](O)[C@@H](N6CCOCC6)C[C@]5(C)[C@@H]4CC[C@]3(C)[C@H]2OC(C)=O)CCCC1	none (no result: HT1080-NT tox, KB-3-1 cytotox, S2 tox, HT1080 IDH1KD tx, KB-V1 cytotox)
CCC(=O)N(CCC(c1ccco1)c1ccccc1OC)Cc1cccs1 (configuration not stated)	KB-V1 cytotox inconclusive (no result: ATXN2 expr inh, S2 tox)
COc1ccc(CCn2c(N)c(C(=O)NCc3ccco3)c3nc4ccccc4nc32)cc1	HT1080-NT tox inconclusive, KB-3-1 cytotox 7.3µM, HT1080 IDH1KD tx inconclusive, KB-V1 cytotox 6.5µM
Cc1cc(N/N=C/c2ccc(O)cc2)c2cccc(C)c2n1	HT1080-NT tox inconclusive, S2 tox inconclusive, HT1080 IDH1KD tx inconclusive (no result: ATXN2 expr inh)
Cc1ccc(S(=O)(=O)c2c(N)n(CCC(C)C)c3nc4ccccc4nc23)cc1	HT1080-NT tox inconclusive, ATXN2 expr inh inconclusive, KB-3-1 cytotox inconclusive, S2 tox inconclusive, HT1080 IDH1KD tx inconclusive, KB-V1 cytotox 13µM
O=C(CSc1nnc(-c2ccccc2)c(-c2ccccc2)n1)NCc1ccco1	KB-3-1 cytotox inconclusive, HT1080 IDH1KD tx inconclusive, KB-V1 cytotox 16µM
CCCCNS(=O)(=O)c1ccc2nc(SCC(N)=O)[nH]c2c1	none (no result: ATXN2 expr inh)
Cn1c2c(c(=O)n(C)c1=O)C(c1cccc(O)c1)CC(=O)N2 (configuration not stated)	KB-V1 cytotox inconclusive (no result: HT1080-NT tox, HT1080 IDH1KD tx)
CC(C)CCn1cnc2c(NCc3ccccc3)ncnc21	KB-V1 cytotox 16.4µM
Cn1cc(-c2ccc3nnc(Sc4ccc5ncccc5c4)n3n2)cn1	none (no result: HT1080-NT tox, KB-3-1 cytotox, S2 tox, HT1080 IDH1KD tx, KB-V1 cytotox)
Cc1ccc(C(=O)Nc2onc3c2CCCC3)cc1	ATXN2 expr inh 7.9µM, S2 tox inconclusive (no result: HT1080-NT tox, HT1080 IDH1KD tx)
CCC(=O)O[C@@]1(C(=O)CCl)[C@@H](C)C[C@@H]2[C@H]3CCC4=CC(=O)C=C[C@@]4(C)[C@]3(F)[C@@H](O)C[C@@]21C	none (no result: HT1080-NT tox, ATXN2 expr inh, KB-3-1 cytotox, HT1080 IDH1KD tx, KB-V1 cytotox)
CCCCCc1cc(=O)oc2c(C(CCN3CCCC3)c3cc(OC)c(OC)c(OC)c3)c(OC)cc(OC)c12 (configuration not stated)	HT1080-NT tox inconclusive, ATXN2 expr inh inconclusive, KB-3-1 cytotox inconclusive, HT1080 IDH1KD tx inconclusive (no result: S2 tox)
O=C(Cc1ccccc1)Nn1c(-c2ccccc2)nc2ccccc2c1=O	KB-V1 cytotox 18µM
